Data: PubChem BioAssay AID1159580 (chemical genetic matrix, 2015)
Out of some 5,500 compounds screened, about 2,000 (36%) were called active. Inconclusive results (about 18%) are left out. No stated cut-off is given here; in the data, active means normalized growth mostly below about 0.91 (no sharp cut-off); inconclusive means no clear call, values can overlap the other calls; inactive means mostly above about 0.92. The list shows a part of the results.

Experiment: chemical genetic growth profiling, strain panel (AID 1159580);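 further: tested at 20 µM; growth read once vehicle control cultures reached saturation at 30 °C; 1 = growth at the plate median or of vehicle wells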
Conditions: S. cerevisiae deletion strains, growth OD

Measured: normalized growth

O=C(O)/C=C/C=C/c1ccc2c(c1)OCO2
inactive: locus YHR030C, strain SLT2, stronger effect = lower value 0.899 | locus YHR079C, strain IRE1, stronger effect = lower value 0.884 | locus YJL095W, strain BCK1, stronger effect = lower value 0.897 | locus YJR066W, strain TOR1, stronger effect = lower value 0.873 | locus YLR113W, strain HOG1, stronger effect = lower value 0.958 | locus YNL183C, strain NPR1, stronger effect = lower value 0.886 | locus YOR231W, strain MKK1, stronger effect = lower value 0.893 | locus YPL256C, strain CLN2, stronger effect = lower value 0.945
